Values joined by “and” are separate entries in the source; they are usually repeats but may differ in a detail not shown here. Identical values can stand only once. The whole screen tested about 5,500 compounds, of which about 2,000 (36%) were called active. Another 18% or so got no clear call; they are omitted. Cut-off read from the data, not from the text of the source: active = normalized growth mostly below about 0.91 (no sharp cut-off); inconclusive = no clear call, values can overlap the other calls; inactive = mostly above about 0.92. The list shows a part of the results.
Test: chemical genetic growth profiling, strain panel (AID 1159580);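 note: tested at 20 µM; growth read once vehicle control cultures reached saturation at 30 °C; 1 = growth at the plate median or of vehicle wells; lower values mean less growth of the strain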
Conditions: S. cerevisiae deletion strains, growth OD

Measured: normalized growth

Oc1cc(O)c2c(c1)O[C@H](c1ccc(O)c(O)c1)[C@@H](O)C2
inactive: locus YAL021C, strain ccr4, hits give low values 1.03 | locus YAL026C, strain drs2, hits give low values 1.01 | locus YAL030W, strain snc1, hits give low values 1.01 | locus YBL061C, strain skt5, hits give low values 1.01 | locus YBR009C, strain hhf1, hits give low values 0.993 | locus YBR021W, strain FUR4, hits give low values 1.05 | locus YBR023C, strain chs3, hits give low values 1.02 | locus YBR171W, strain sec66, hits give low values 1.01 | locus YBR229C, strain ROT2, hits give low values 0.957 | locus YBR231C, strain swc5, hits give low values 1.01 | locus YBR279W, strain paf1, hits give low values 1.01 | locus YCL011C, strain gbp2, hits give low values 1.01 | locus YCL016C, strain dcc1, hits give low values 1.01 | locus YCL029C, strain bik1, hits give low values 0.972 | locus YCL061C, strain MRC1, hits give low values 1.01 | locus YCL069W, strain vba3, hits give low values 1 | locus YCR088W, strain abp1, hits give low values 1.01 | locus YDL005C, strain med2, hits give low values 1.01 | locus YDL035C, strain GPR1, hits give low values 0.985 | locus YDL040C, strain nat1, hits give low values 1 | locus YDL074C, strain BRE1, hits give low values 1 | locus YDL101C, strain DUN1, hits give low values 0.979 | locus YDL185W, strain tfp1, hits give low values 0.978 | locus YDL192W, strain arf1, hits give low values 0.992 | locus YDR001C, strain nth1, hits give low values 0.994 | locus YDR069C, strain doa4, hits give low values 1.02 | locus YDR101C, strain arx1, hits give low values 1.03 | locus YDR137W, strain rgp1, hits give low values 1.03 | locus YDR159W, strain sac3, hits give low values 1 | locus YDR162C, strain NBP2, hits give low values 0.962 | locus YDR195W, strain ref2 0.972 | locus YDR297W, strain sur2, hits give low values 1.01 | locus YDR318W, strain mcm21, hits give low values 0.981 | locus YDR334W, strain swr1, hits give low values 1 | locus YDR335W, strain msn5, hits give low values 1.01 | locus YDR388W, hits give low values 0.963 | locus YDR392W, strain spt3, hits give low values 0.981 | locus YDR502C, strain sam2, hits give low values 1.01 | locus YEL003W, strain gim4, hits give low values 1.02 | locus YEL037C, strain rad23, hits give low values 1.01 | locus YEL061C, strain CIN8 (second series), hits give low values 1 | locus YEL061C, strain CIN8, hits give low values 0.988 | locus YER015W, strain faa2, hits give low values 1 | locus YER016W, strain bim1, hits give low values 0.997 | locus YER110C, hits give low values 0.98 | locus YER111C, strain swi4, hits give low values 0.988 | locus YER155C, strain BEM2 (second series), hits give low values 1.01 | locus YER155C, strain BEM2, hits give low values 0.991 | locus YER167W, strain BCK2, hits give low values 0.994 | locus YFR010W, strain ubp6, hits give low values 1.02 | locus YGL078C, strain dbp3, hits give low values 0.99 | locus YGL086W, strain mad1, hits give low values 1.04 | locus YGL167C, strain pmr1, hits give low values 1.01 | locus YGL173C, strain kem1, hits give low values 1.01 | locus YGL227W, strain vid30, hits give low values 1 | locus YGL240W, strain doc1, hits give low values 1.01 | locus YGL248W, strain PDE1, hits give low values 0.988 | locus YGL253W, strain hxk2, hits give low values 1.01 | locus YGR078C, strain PAC10, hits give low values 0.976 | locus YGR135W, strain pre9, hits give low values 0.966 | locus YGR252W, strain gcn5, hits give low values 0.947 | locus YHR013C, strain ard1, hits give low values 0.984 | locus YHR027C, strain rpn1, hits give low values 1.01 | locus YHR030C, strain SLT2, hits give low values 0.996 and 0.983 | locus YHR079C, strain IRE1 (second series), hits give low values 0.979 | locus YHR079C, strain IRE1, hits give low values 0.974 | locus YHR094C, strain hxt1, hits give low values 0.972 | locus YHR129C, strain ARP1, hits give low values 0.998 | locus YHR142W, strain chs7, hits give low values 1.03 | locus YHR200W, strain rpn10, hits give low values 0.975 | locus YIL066C, strain RNR3, hits give low values 0.992 | locus YIL073C, strain SPO22, hits give low values 1.02 | locus YIL125W, strain kgd1, hits give low values 1 | locus YIR030C, strain dcg1, hits give low values 0.994 | locus YJL092W, strain hpr5, hits give low values 1 | locus YJL095W, strain BCK1 (second series), hits give low values 1 | locus YJL095W, strain BCK1, hits give low values 0.977 and 0.984 | locus YJL115W, strain asf1, hits give low values 1 | locus YJL129C, strain trk1, hits give low values 1.01 | locus YJL134W, strain LCB3, hits give low values 0.989 | locus YJL154C, strain vps35, hits give low values 1 | locus YJL164C, strain tpk1, hits give low values 1.01 | locus YJL166W, strain qcr8, hits give low values 1.02 | locus YJL168C, strain set2, hits give low values 0.99 | locus YJL187C, strain SWE1 (second series), hits give low values 0.971 | locus YJL187C, strain SWE1, hits give low values 1.01 | locus YJR043C, strain POL32, hits give low values 1.01

Source: PubChem BioAssay AID1159580 (chemical genetic matrix, 2015)
